This passage reports Potency, outcome and activation results from PubChem BioAssay (Tox21).

Experiment [1] is described as follows: qHTS assay to identify small molecule antagonists of the thyroid receptor (TR) signaling pathway (AID 743065). Note: nearly all actives have a fitted effect of over 55% in size. Summed up:
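GH3.TRE-Luc rat pituitary cells (two TREs driving luciferase) were dosed with compound, then stimulated with 1 nM T3 (final) for 23.5 h at 37 C. ONE-Glo luminescence was the read-out, with CellTiter-Fluor fluorescence as the cytotoxicity counter-screen.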

Experiment [2] has as its system thyroid hormone receptor (rat, GH3 cells). Description: qHTS assay to identify small molecule agonists of the thyroid receptor (TR) signaling pathway (AID 743066; calls by dose curve).
The target of experiment [3] is Estrogen receptor (Homo sapiens) (UniProt P03372). Description: qHTS assay to identify small molecule antagonists of the estrogen receptor alpha (ER-alpha) signaling pathway (AID 743069; active = well fitted curve in the direction sought with a large enough effect in the signal ratio in the repeat runs, not every such curve was filed as active; the % refers to the signal ratio). Summed up:
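Reporter cells (ER-alpha-bla, HEK293 background) are conditioned overnight in stripped-serum medium (2% charcoal-stripped FBS). Compound and 17beta-estradiol exposure runs 18 hr at 37C, 5% CO2.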
(In general: Quantitative high-throughput screening tests each substance at several concentrations.)

Experiment [4] is described as follows: qHTS assay to identify small molecule antagonists of the estrogen receptor alpha (ER-alpha) signaling pathway - cell viability counter screen (AID 743074; calls by dose curve;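 note: HEK293 cells carrying ER-alpha-UAS-bla reporter stimulated with 17beta-estradiol; nearly all actives have a fitted effect of over 45% in size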).
Experiment [5] addresses Estrogen receptor (Homo sapiens) (UniProt P03372). Nature of the experiment: qHTS assay to identify small molecule agonists of the estrogen receptor alpha (ER-alpha) signaling pathway (AID 743075; calls by dose curve;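 note: HEK293 GripTite cells with ER-alpha and UAS-driven beta-lactamase reporter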).
Experiment [6] has the same target. Nature of the experiment: qHTS assay to identify small molecule agonists of the estrogen receptor alpha (ER-alpha) signaling pathway using the BG1 cell line (AID 743079). Note: nearly all actives have a fitted effect of over 20% in size. To be noted: BG1Luc4E2 cells, ERE-luciferase agonist, 22 h.
Experiment [7] in a line: qHTS assay to identify small molecule antagonists of the estrogen receptor alpha (ER-alpha) signaling pathway using the BG1 cell line (AID 743080; calls by dose curve;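 note: BG1 cells stimulated with 17beta-estradiol alongside compound; nearly all actives have a fitted effect of over 25% in size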). In outline:
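BG1Luc4E2, endogenous ER-alpha, 4xERE-luc; 5 d charcoal-stripped FBS, phenol red free; 24 h plating; cpd + 17beta-estradiol 21.5 h, 37 C/5% CO2; CellTiter-Fluor viability 30 min, then ONE-Glo luciferase 30 min RT.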

Experiment [8] in a line: qHTS assay to identify small molecule antagonists of the estrogen receptor alpha (ER-alpha) signaling pathway using the BG1 cell line - cell viability counter screen (AID 743081).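 Note: compound given together with 17beta-estradiol as the ER stimulus; nearly all actives have a fitted effect of over 45% in size.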
Another experiment deals with Aromatase (Homo sapiens) (UniProt P11511). Description: qHTS assay to identify aromatase inhibitors (AID 743083). Note: nearly all actives have a fitted effect of over 55% in size.
Aromatase (Homo sapiens), sequence (P11511 whole entry, looked up): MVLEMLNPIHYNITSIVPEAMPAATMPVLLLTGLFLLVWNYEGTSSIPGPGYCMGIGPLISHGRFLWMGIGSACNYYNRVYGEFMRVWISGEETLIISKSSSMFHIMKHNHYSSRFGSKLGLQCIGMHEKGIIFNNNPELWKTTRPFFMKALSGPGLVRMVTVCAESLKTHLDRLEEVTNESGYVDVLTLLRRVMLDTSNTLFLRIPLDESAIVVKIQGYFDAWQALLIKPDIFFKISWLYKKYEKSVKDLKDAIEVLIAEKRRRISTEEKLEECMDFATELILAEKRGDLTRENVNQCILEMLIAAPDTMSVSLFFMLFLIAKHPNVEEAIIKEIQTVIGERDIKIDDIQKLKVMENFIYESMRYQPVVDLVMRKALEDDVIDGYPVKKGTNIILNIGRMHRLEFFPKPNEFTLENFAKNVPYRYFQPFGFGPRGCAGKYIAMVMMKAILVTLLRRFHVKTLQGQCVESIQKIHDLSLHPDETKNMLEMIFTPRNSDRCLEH
Experiment [9] is described as follows: qHTS assay to identify aromatase inhibitors - cell viability counter screen (AID 743084).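 Note: cells stimulated with testosterone during compound exposure; nearly all actives have a fitted effect of over 55% in size.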
Experiment [10] addresses Aryl hydrocarbon receptor (Homo sapiens) (UniProt P35869). Description: qHTS assay to identify small molecule that activate the aryl hydrocarbon receptor (AhR) signaling pathway (AID 743085).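 Note: HG2L7.5c1 human HepG2 liver cells with stably integrated DRE-driven firefly reporter; nearly all actives have a fitted effect of over 15% in size.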 Summed up: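 Luminescence (ONE-Glo) from a dioxin-responsive-element luciferase reporter in HG2L7.5c1 HepG2 cells after 24 hr compound exposure at 37C; viability measured by CellTiter-Fluor fluorescence beforehand.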

The nature of experiment [11]: qHTS assay to identify small molecule that activate the aryl hydrocarbon receptor (AhR) signaling pathway - cell viability counter screen (AID 743086).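 Note: HepG2 liver cells carrying the AhR DRE luciferase reporter; nearly all actives have a fitted effect of over 45% in size.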 In outline: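 HepG2-AhR-luc (HG2L7.5c1) cells, 4000/well, treated 24 h at 37 C with compound; viability measured as CellTiter-Fluor fluorescence after 30 min in the same wells as the luciferase read.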
Experiment [12] concerns the target Peroxisome proliferator-activated receptor gamma (Homo sapiens) (UniProt P37231). Description: qHTS assay to identify small molecule agonists of the peroxisome proliferator-activated receptor gamma (PPARg) signaling pathway (AID 743094; active = well fitted activation curve with a large enough effect in the signal ratio in the repeat runs, not every such curve was filed as active; the % refers to the signal ratio). Summed up:
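Compounds dissolved in DMSO were added to PPARg UAS-bla HEK293H cells for 17 h at 37C, and reporter expression was quantified by fluorescence intensity after 1 h with LiveBLAzer B/G FRET substrate.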

The nature of experiment [13]: qHTS assay to identify small molecule antagonists of the peroxisome proliferator-activated receptor gamma (PPARg) signaling pathway - cell viability counter screen (AID 743194). Note: nearly all actives have a fitted effect of over 55% in size. The settings on record: Potency: co-treated with 50 nM rosiglitazone. In outline: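 Cytotoxicity counter screen in PPARg-bla HEK293H cells, same wells as reporter assay. Compounds plus 50 nM rosiglitazone (final) for 17 h at 37 C, then viability read by CellTiter-Glo luminescence.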

The nature of experiment [14]: qHTS assay for small molecule agonists of the antioxidant response element (ARE) signaling pathway (AID 743202; active = well fitted activation curve with a large enough effect in the signal ratio in the repeat runs, not every such curve was filed as active; the % refers to the signal ratio; note: potency is the fitted concentration of half-maximal effect). In outline: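 Agonist mode reporter screen: HepG2 cells with ARE-controlled beta-lactamase are incubated with test compounds for 16 h at 37 C, and beta-lactamase activity is measured as fluorescence of cleaved B/G FRET substrate.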
Experiment [15] in a line: qHTS assay for small molecule agonists of the antioxidant response element (ARE) signaling pathway - cell viability counter screen (AID 743203; calls by dose curve; note: nearly all actives have a fitted effect of over 55% in size). In outline:
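Following 16 hrs of compound treatment at 37C, HepG2 cells with an ARE-controlled beta-lactamase gene were lysed with CellTiter-Glo. Luminescence was read after 30 min at room temperature.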

The nature of experiment [16]: qHTS assay for small molecule activators of the heat shock response signaling pathway - cell viability counter screen (AID 743209). Note: nearly all actives have a fitted effect of over 50% in size. In outline:
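Readout: CellTiter-Glo luminescence, 30 min at room temperature. System: HSE-bla HeLa cells, 1500/well, plated overnight. Treatment: compounds in DMSO, 5 h at 37 C.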

Experiment [17] in a line: qHTS assay for small molecule activators of the heat shock response signaling pathway (AID 743210; active = well fitted activation curve with a large enough effect in the signal ratio in the repeat runs, with a control signal flat, not every such curve was filed as active; the % refers to the signal ratio;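 note: HeLa cells with beta-lactamase reporter driven by heat shock elements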). In outline:
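Quantitative high-throughput format using an engineered HeLa line in which heat shock response elements drive beta-lactamase; after 5 h with compound, cells received a B/G FRET substrate and fluorescence was read.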

A short description of experiment [18]: qHTS assay to identify small molecule agonists of the peroxisome proliferator-activated receptor delta (PPARd) signaling pathway - cell viability counter screen (AID 743211). Note: nearly all actives have a fitted effect of over 55% in size. In outline: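 Viability was measured as CellTiter-Glo luminescence (30 min, room temperature) in the same wells as the beta-lactamase readout. GeneBLAzer PPARd UAS-bla HEK293H cells received compound after 5 h plating and were incubated 17 h at 37 C.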

Experiment [19] has as its target Peroxisome proliferator-activated receptor gamma (Homo sapiens) (UniProt P37231). Description: qHTS assay to identify small molecule antagonists of the peroxisome proliferator-activated receptor gamma (PPARg) signaling pathway (AID 743191; calls by dose curve; note: nearly all actives have a fitted effect of over 30% in size). In outline:
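GeneBLAzer PPARg UAS-bla HEK293H cells, 5 h post-plating, exposed to compounds 17 h at 37C. LiveBLAzer B/G FRET substrate added for 1 h at room temperature; beta-lactamase reporter read by fluorescence intensity.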

Values joined by “and” are separate entries in the source; they are usually repeats but may differ in a detail not shown here. Equal entries are not always repeated. Inconclusive results are not listed. Unmarked numbers belong to inactive results. Active and inactive are the calls of the source. Unless noted, calls come from the whole dose curve; as a rule, active = well fitted curve in the direction sought with a large enough effect in the repeat runs; inconclusive = weak or mixed curves; inactive = no such curve, though single readings can be large; an effect the other way counts as inactive or inconclusive.
% is set by controls: 0 for no effect and ±100 for the full control effect.

Aryl hydrocarbon receptor (Homo sapiens), sequence (P35869 whole entry, looked up): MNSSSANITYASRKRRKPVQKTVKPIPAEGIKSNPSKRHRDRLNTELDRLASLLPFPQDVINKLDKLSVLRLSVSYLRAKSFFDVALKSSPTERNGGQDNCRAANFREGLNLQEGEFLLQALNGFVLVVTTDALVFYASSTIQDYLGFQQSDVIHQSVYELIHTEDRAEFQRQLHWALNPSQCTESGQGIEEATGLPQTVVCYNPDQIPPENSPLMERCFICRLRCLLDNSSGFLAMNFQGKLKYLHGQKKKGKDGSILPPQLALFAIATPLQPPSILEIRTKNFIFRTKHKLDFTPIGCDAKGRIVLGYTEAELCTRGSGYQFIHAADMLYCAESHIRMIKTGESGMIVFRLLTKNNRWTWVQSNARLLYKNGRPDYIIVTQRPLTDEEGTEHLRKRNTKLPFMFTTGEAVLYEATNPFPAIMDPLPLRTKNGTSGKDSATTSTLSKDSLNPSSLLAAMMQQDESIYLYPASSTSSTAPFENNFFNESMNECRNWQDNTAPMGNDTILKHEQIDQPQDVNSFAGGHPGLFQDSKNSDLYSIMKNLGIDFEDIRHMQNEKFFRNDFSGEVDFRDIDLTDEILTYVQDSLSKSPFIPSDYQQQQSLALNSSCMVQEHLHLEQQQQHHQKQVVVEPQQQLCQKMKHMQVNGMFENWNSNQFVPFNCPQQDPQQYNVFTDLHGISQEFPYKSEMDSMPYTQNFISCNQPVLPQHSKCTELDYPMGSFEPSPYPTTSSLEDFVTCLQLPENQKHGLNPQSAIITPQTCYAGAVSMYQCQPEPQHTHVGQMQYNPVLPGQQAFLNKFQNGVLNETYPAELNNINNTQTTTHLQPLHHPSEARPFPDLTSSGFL
Peroxisome proliferator-activated receptor gamma (Homo sapiens), sequence (P37231 whole entry, looked up): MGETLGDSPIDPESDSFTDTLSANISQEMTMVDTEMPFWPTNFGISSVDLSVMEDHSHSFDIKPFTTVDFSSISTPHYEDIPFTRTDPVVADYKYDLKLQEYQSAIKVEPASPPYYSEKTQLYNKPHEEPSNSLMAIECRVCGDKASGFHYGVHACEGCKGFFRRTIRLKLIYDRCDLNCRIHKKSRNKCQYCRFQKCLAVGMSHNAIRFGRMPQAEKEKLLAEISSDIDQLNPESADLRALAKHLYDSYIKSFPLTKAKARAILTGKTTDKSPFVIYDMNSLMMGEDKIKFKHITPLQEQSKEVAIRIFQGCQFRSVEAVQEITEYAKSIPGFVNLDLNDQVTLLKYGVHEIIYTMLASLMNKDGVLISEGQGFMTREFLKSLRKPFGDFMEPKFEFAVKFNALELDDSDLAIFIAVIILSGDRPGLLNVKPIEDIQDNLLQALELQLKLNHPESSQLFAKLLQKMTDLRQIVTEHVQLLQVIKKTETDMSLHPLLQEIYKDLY
Estrogen receptor (Homo sapiens), sequence (P03372 whole entry, looked up): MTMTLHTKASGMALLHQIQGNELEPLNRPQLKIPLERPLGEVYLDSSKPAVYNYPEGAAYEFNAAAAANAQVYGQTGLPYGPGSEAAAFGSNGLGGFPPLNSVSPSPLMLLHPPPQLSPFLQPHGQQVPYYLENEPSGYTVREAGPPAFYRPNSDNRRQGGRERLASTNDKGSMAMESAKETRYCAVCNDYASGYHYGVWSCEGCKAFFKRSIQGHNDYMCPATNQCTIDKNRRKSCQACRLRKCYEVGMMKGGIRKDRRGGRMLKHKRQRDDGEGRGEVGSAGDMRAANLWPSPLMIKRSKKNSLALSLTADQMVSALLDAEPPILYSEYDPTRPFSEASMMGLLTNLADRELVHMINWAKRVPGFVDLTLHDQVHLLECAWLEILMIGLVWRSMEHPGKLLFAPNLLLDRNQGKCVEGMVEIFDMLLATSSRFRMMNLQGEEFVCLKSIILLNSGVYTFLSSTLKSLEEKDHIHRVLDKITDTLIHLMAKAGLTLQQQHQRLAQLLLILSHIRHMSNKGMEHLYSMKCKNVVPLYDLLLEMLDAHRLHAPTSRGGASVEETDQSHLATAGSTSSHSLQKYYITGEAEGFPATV

Take `CCC(=O)c1ccccc1`: the Potency result in experiment [1], in experiment [2], in experiment [3], in experiment [5], in experiment [7] and in experiment [8] was “inactive” each time. In addition, the Potency entry (in the experiment with Aromatase (Homo sapiens); in [9]; in [10]; in experiment [13]; in [14]; in experiment [15]) was “inactive” throughout. The Potency result in [16] and in [18] was “inactive” each time. Moreover, the molecule was classed as inactive in experiment [4], in [11], in [12] and in experiment [17]. Moreover, the activation in [6] (at 70.3 µM (top of the series)) is -1.07%.

With `CCOP(=O)(N=C1SCCS1)OCC`, the Potency result in [1], in experiment [2], in experiment [3], in experiment [5], in experiment [7] and in experiment [8] was “inactive” in each case. The Potency entry (with Aromatase (Homo sapiens); in experiment [9]; in [10]; in experiment [19]; in [13]; in experiment [14]) was “inactive” in each case. Besides, the Potency result in [15], in experiment [16] and in [18] was “inactive” throughout. In addition, the outcome in [4], in experiment [11] and in experiment [12] was inactive. In experiment [6] (at 70.3 µM (top of the series)), the activation was -3.11%.

In the case of `OCCBr`, the Potency entry in experiment [1], in [2], in experiment [3], in [5], in [7] and in [8] was “inactive” throughout. For the same molecule, the Potency entry (with Aromatase (Homo sapiens); in experiment [9]; in experiment [10]; in experiment [19]; in experiment [13]; in experiment [16]) was “inactive” each time. Besides, in experiment [18], the Potency result was “inactive”. Further, the molecule was called inactive in [4], in experiment [11], in experiment [12] and in experiment [17]. Also, in experiment [6] (at 70.3 µM (top of the series)), the activation is 6.61%. Also, the Potency in [14] is 27.4 µM (active).

Take `CCC1(c2ccccc2)C(=O)NC(=O)NC1=O`: the Potency result in [1], in experiment [2], in experiment [3], in [5], in experiment [7] and in experiment [8] was “inactive” in each case. In addition, the Potency entry (with Aromatase (Homo sapiens); in experiment [9]; in [10]; in experiment [19]; in experiment [13]; in experiment [14]) was “inactive” in each case. The Potency result in experiment [15], in [16] and in [18] was “inactive” throughout. Further, the outcome in [4], in experiment [11] and in experiment [12] was inactive. Further, the activation is -1.3% in [6] (at 70.3 µM (top of the series)) and -10.3% in [6] (at 95 µM (top of the series)).

As to `Cc1ncc(CNC(=O)N(CCCl)N=O)c(N)n1`, the Potency result in experiment [1], in experiment [2], in experiment [3], in experiment [5], in experiment [7] and in experiment [8] was “inactive” each time. For the same molecule, the Potency entry (with Aromatase (Homo sapiens); in experiment [9]; in experiment [10]; in experiment [19]; in experiment [13]; in experiment [14]) was “inactive” in each case. Further, the Potency entry in experiment [15], in experiment [16] and in [18] was “inactive” throughout. The call in experiment [4], in experiment [11], in experiment [12] and in experiment [17] was inactive. Also, the activation in [6] (at 70.3 µM (top of the series)) is 12.7%.

Consider `O=C(N[C@H]1CN2CCC1CC2)c1cc2ccoc2cn1`, for which the Potency result in experiment [1], in [2], in [3], in [5], in experiment [7] and in experiment [8] was “inactive” throughout. The Potency entry (with Aromatase (Homo sapiens); in experiment [9]; in experiment [10]; in [19]; in experiment [15]; in [16]) was “inactive” each time. In addition, the Potency result in experiment [18] is “inactive”. For the same molecule, the outcome in experiment [4], in [11], in [12] and in [17] was inactive. Also, the activation in [6] (at 70.3 µM (top of the series)) was -3.48%.

Consider `COC(=O)C(c1ccccc1)C1CCCCN1` (configuration not stated), for which the Potency entry in [1], in [2], in experiment [3], in experiment [5], in [7] and in experiment [8] was “inactive” in each case. For the same molecule, the Potency entry (with Aromatase (Homo sapiens); in experiment [9]; in experiment [10]; in experiment [19]; in experiment [16]; in [18]) was “inactive” in each case. Further, the call in experiment [4], in [11], in experiment [12] and in experiment [17] was inactive. In experiment [6] (at 70.3 µM (top of the series)), the activation is 2.44% and -6.09%.
